Calls of active or inactive are those of the source. Rule as the data show it, unless noted: active = inhibition above about 80%; inactive = the rest.

The nature of assay [1]: compounds altering circadian rhythm period length – cell-based, LOPAC library, luminescence reporter (AID 2774; call rule not given here;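 also: values are relative to mean of DMSO wells on each plate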). Particulars: circadian reporter cells, at 7 µM, actives lie on both sides.
The subject of assay [2] is Hepatitis C virus NS3 helicase. As to the kind of experiment: blockers of NS3h binding to ssDNA – biochemical, fluorescence polarization, LOPAC1280 library, primary screen (AID 687035; in the data active = inhibition above about 37%). Particulars: Purified HCV NS3 helicase, Cy5-dT15 ssDNA binding fluorescence polarization; stronger effect = higher value; concentration not given here. (In general: Polarisation of emitted light reports the rotation of a fluorescent probe.)

A short description of assay [3]: compounds altering Cy5-DNA-NS3h complex signal – biochemical, LOPAC1280, artefact control for HCV NS3 helicase inhibitor project (AID 687037; call rule not given here). Conditions: Cy5-DNA-NS3h complex fluorescence interference counterscreen. On the technique in general: Counterscreens check selectivity or assay interference.
Assay [4] in a line: growth inhibition, single agents and combos, LFS_MB_1R, cell-based, cisplatin or BGB combos, synergistic combos for chromothripsis tumors (AID 1671452).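 Also: cells exposed for 96 hours before readout.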 Particulars: LFS_MB_1R medulloblastoma cells, stronger effect = higher value.
The nature of assay [5]: growth inhibition, single agents and combos, CRL2098, cell-based, BGB or cisplatin IC20 combos, synergistic combos for chromothripsis tumors (AID 1671454).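 Also: cells exposed for 96 h before readout; 0% = vehicle DMSO and 100% = killing by high DMSO.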 Particulars: CRL2098 osteosarcoma cells, drug combinations, stronger effect = higher value.
A short description of assay [6]: growth inhibition, single agents and combos, HD-MB03, cell-based, BGB or cisplatin IC20 combos, synergistic combos for chromothripsis tumors (AID 1671455; in the data active = inhibition above about 83%;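 also: 0% = vehicle DMSO and 100% = high DMSO as cytotoxic control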). Particulars: HD-MB03 medulloblastoma cells, stronger effect = higher value.
The nature of assay [7]: growth inhibition, single agents and combos, UWB1.289, cell-based, BGB or cisplatin combos, synergistic combos for chromothripsis tumors (AID 1671456).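 Also: cells exposed to compound for four days; 0% = vehicle DMSO and 100% = killing by high DMSO.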 Particulars: UWB1.289 ovarian carcinoma cells, stronger effect = higher value.
A short description of assay [8]: growth inhibition, single agents and combos, LFS_MB_2R, cell-based, cisplatin combos, synergistic combos for chromothripsis tumors (AID 1671457).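 Also: cells exposed to compound for four days before readout.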 Conditions: LFS_MB_2R medulloblastoma cells, stronger effect = higher value.
Assay [9] in a line: growth inhibition, MDA-MB-436, cell-based, BGB or cisplatin combos, synergistic combos for chromothripsis tumors (AID 1671458; call rule not given here;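 also: cells exposed for 96 hours; 0% = vehicle DMSO and 100% = killing by high DMSO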). Particulars: MDA-MB-436 breast carcinoma growth inhibition, drug combinations, stronger effect = higher value.
Assay [10] in a line: UWB1.289_BRCA1 ovarian cancer growth, cell-based, BGB or cisplatin combinations (AID 1671459). Conditions: UWB1.289 BRCA1 ovarian carcinoma, drug combinations, stronger effect = higher value.
Assay [11] in a line: drug combination toxicity in non-malignant astrocytes – cell-based, BGB or cisplatin IC20 combos, cytotoxicity control for chromothriptic childhood tumor combination screen (AID 1671460).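 Also: cells exposed to compounds for 96 hours before viability readout; 0% = vehicle and 100% = killing control.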 Conditions: Human astrocytes, viability inhibition, drug combinations, at 0.5 µM, stronger effect = higher value.
Assay [12] can be described thus: BT084 cell growth, single and combined drugs, ICGC_MB145, cisplatin and BGB IC40 combos (AID 1671461).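 Also: cells exposed to drugs for 96 hours; 0% = vehicle DMSO and 100% = high DMSO full killing control.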 Particulars: BT084 medulloblastoma cells, drug combinations, stronger effect = higher value.
Assay [13] in a line: RCMB18 cell growth, single agent and combined, cisplatin and BGB IC40 combos (AID 1671462).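 Also: cells exposed to compound for four days.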 Conditions: RCMB18 medulloblastoma cells, stronger effect = higher value.
A short description of assay [14]: CRL1545 cell growth, single agent and combined, cisplatin and BGB IC20 combos (AID 1671464).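 Also: cells exposed to compound for 96 hours before readout; 0% = vehicle DMSO and 100% = high DMSO killing control.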 Particulars: CRL1545 osteosarcoma cells, stronger effect = higher value.
A short description of assay [15]: liver-stage malaria parasite load reduction – cell-based, known kinase inhibitor set, luminescence, hepatoma host viability (AID 624392; call rule not given here;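 also: infected cells incubated roughly two days before readout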). Conditions: Plasmodium liver stage in hepatoma cells, luciferase luminescence, concentration not given here; liver cell % of control: measured here: host liver cell viability; parasite % of control: stronger effect = lower value.
A short description of assay [16]: blockers of cellular phospholipid synthesis – cell-based, LOPAC library, screen 4, primary screen (AID 1347384; call rule not given here). Conditions: animal cells, phospholipid biosynthesis inhibition screen; at 10 µM.
Assay [17] can be described thus: compounds altering viability of human ES cells (AID 493140; call rule not given here;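 also: cells exposed to compounds for four days before counting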). Particulars: human embryonic stem cell survival screen; stronger effect = higher value.
Assay [18] concerns the target Mitogen-activated protein kinase 7 (Homo sapiens) (UniProt Q13164). Briefly: Gal4-ERK5 driven luciferase induction – cell-based, HTS, primary screen (AID 1508626;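 active = luciferase signal above three times the same-plate solvent-only control wells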;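 also: luciferase driven by Gal4-ERK5 fusion binding five Gal4 sites before minimal TATA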). Conditions: HeLa Gal4-ERK5 transactivation, 18 h, at 5 µM, stronger effect = higher value.
The mark [19] stands for this setting: measured here: combination with BGB IC40, at 0.05 µM.
[20] abbreviates: measured here: combination with cisplatin, at 0.5 µM.
[21] abbreviates: measured here: combination with cisplatin, at 5 µM.
The mark [22] stands for this setting: measured here: combination with BGB at IC20, at 0.5 µM.
[23] abbreviates: measured here: combination with cisplatin at IC20, at 0.5 µM.
Where [24] appears, read: measured here: combo with BGB at IC20, at 0.5 µM.
Setting [25] is: measured here: combo with cisplatin at IC20, at 0.5 µM.
[26] abbreviates: measured here: inhibition with BGB combination, at 0.05 µM.
Setting [27] is: measured here: inhibition with cisplatin combination, at 0.05 µM.
[28] abbreviates: measured here: BGB combination, at 0.5 µM.
Where [29] appears, read: measured here: BGB combination, at 5 µM.
[30] abbreviates: measured here: cisplatin combination, at 0.5 µM.
The mark [31] stands for this setting: measured here: cisplatin combination, at 5 µM.
Where [32] appears, read: BGB combination, concentration series, at 5 µM.
[33] abbreviates: cisplatin combination, concentration series, at 5 µM.
[34] abbreviates: measured here: combo with BGB IC20.
The mark [35] stands for this setting: measured here: combo with cisplatin IC20.
[36] abbreviates: cisplatin combination, at 0.5 µM.
[37] abbreviates: measured here: BGB IC40 combination 0.05 uM, at 0.05 µM.
Where [38] appears, read: measured here: BGB IC40 combination, at 0.05 µM.
The mark [39] stands for this setting: measured here: with BGB IC20 combination, at 0.5 µM.
Where [40] appears, read: measured here: with cisplatin IC20 combination, at 0.5 µM.

Sequence of Mitogen-activated protein kinase 7 (Homo sapiens) (Q13164 whole entry, looked up, the tested form may be a part): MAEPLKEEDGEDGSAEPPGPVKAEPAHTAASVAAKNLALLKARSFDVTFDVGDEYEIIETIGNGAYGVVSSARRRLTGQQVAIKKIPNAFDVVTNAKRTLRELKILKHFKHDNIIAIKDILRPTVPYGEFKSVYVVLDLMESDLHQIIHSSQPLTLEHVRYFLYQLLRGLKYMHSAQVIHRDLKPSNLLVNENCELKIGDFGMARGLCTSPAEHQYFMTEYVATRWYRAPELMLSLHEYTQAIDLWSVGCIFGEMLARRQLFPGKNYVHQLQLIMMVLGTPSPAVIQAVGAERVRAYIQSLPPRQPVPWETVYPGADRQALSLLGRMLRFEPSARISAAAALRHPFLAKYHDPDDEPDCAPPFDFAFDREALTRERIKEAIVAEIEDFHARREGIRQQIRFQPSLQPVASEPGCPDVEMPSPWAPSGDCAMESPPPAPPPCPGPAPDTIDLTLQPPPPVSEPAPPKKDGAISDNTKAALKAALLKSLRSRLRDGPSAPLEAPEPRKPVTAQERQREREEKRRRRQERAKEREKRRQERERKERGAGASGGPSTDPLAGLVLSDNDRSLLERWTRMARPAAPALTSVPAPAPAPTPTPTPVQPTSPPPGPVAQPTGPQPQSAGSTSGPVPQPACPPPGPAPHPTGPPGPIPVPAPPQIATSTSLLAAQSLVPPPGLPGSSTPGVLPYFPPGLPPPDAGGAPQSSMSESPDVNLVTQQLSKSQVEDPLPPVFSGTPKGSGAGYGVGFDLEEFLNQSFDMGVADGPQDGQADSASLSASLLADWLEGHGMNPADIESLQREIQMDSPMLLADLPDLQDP

What is called inhibition is the drop in the measured response relative to a control, in per cent. Take `N#C/C(=C\c1ccc(O)c(O)c1)C(=O)NCCCc1ccccc1`: in [1], the period change was 0.005 h (inactive). Further, in assay [2], the inhibition was -2% (inactive). The fluorescence ratio (interference) in assay [3] is 1 (inactive).

In the case of `COc1cc(C=O)c([N+](=O)[O-])cc1OC`, the inhibition was -20.1% (inactive) in [4] (at 0.5 µM); -4.39% in assay [4] (setting [19]); -40% in assay [4] (setting [20]); -37.8% in assay [4] (setting [21]); -33.8% (inactive) in [5] (at 0.5 µM); -36.3% in [5] (setting [22]). Moreover, the inhibition in [5] (setting [23]) was -11%; in assay [6] (at 0.5 µM), -11.8% (inactive); in assay [6] (setting [24]) it was -17.8%; in assay [6] (setting [25]) it was -8.28%; in assay [7] (at 0.5 µM), -8.53% (inactive); in [7] (setting [26]), 3.53%. The inhibition is -7.7% in assay [7] (setting [27]); -7.6% (inactive) in assay [8] (at 0.5 µM); -4.15% in assay [8] (setting [20]); 0.394% in assay [8] (setting [21]); -6.2% (inactive) in [9] (at 0.5 µM); -13% in [9] (setting [28]). In addition, the inhibition in assay [9] (setting [29]) was -6.36%; in assay [9] (setting [30]), 1.75%; in assay [9] (setting [31]) it was 6.49%; in assay [10] (setting [32]), 0.582%; in assay [10] (at 0.5 µM), -4.66% (inactive); in [10] (setting [33]), -5.09%. Besides, the inhibition in [11] was -7.65% (inactive); in [11] (setting [34]), -3.78%; in assay [11] (setting [35]), -9.79%; in [12] (at 0.5 µM), 1.74% (inactive); in assay [12] (setting [36]), 3.64%; in assay [12] (cisplatin combination, at 5 µM), -6.4%. Also, the inhibition in assay [12] (setting [37]) was 80.8%; in assay [12] (single agent, at 5 µM), 1.94%; in [13] (at 0.5 µM) it was -0.87% (inactive); in [13] (cisplatin combo, at 5 µM), -1.64%; in assay [13] (setting [38]), 1.84%; in assay [13] (setting [20]), 9.53%. Further, the inhibition in assay [13] (single agent, at 5 µM) is -21.6%; in [14] (at 0.5 µM), -4.03% (inactive); in assay [14] (setting [39]) it was -16.1%; in assay [14] (setting [40]), 2%; in assay [14] (single agent, at 0.05 µM) it was -14.2%; in assay [14] (single agent, at 5 µM), -34.2%.

In the case of `N#C/C(=C\c1ccc(O)c(O)c1)C(=O)Nc1ccccc1`, in assay [1], the period change was 0.11 h (inactive). Besides, the inhibition in assay [2] was -2% (inactive). Moreover, the fluorescence ratio (interference) in [3] was 0.9 (inactive).

For `COC(=O)c1c(-c2cc(OC)c(OC)c(OC)c2)c2ccnc(OCc3ncccn3)c2c(=O)n1Cc1ccnc(C)c1`, the period change in [1] is 0.03 h (inactive).

As to `CCOC(=O)C12CC1/C(=N\O)c1ccccc1O2` (stereo not drawn), in assay [2], the inhibition was 0% (inactive). Moreover, the fluorescence ratio (interference) in assay [3] was 1 (inactive).

In the case of `CN(C)C(=O)n1nnnc1Cc1ccc(-c2ccccc2)cc1`, in assay [2], the inhibition was -2% (inactive). The fluorescence ratio (interference) in [3] is 1 (inactive).

`COc1ccc(OC)c2c(=S)c3ccccc3[nH]c12`: in assay [15], the liver cell % of control was determined as 97.2% and the parasite % of control was 125% (inactive).

Regarding `CS(=O)(=O)c1cccc(CNc2nc(Nc3ccc4c(c3)CCC(=O)N4)ncc2C(F)(F)F)c1`, the compound was classed as inactive in assay [16].

For `COc1cc2nc(N3CCCN(C)CC3)nc(NC3CCN(Cc4ccccc4)CC3)c2cc1OC`, the inhibition in [2] is 3% (inactive). Moreover, the fluorescence ratio (interference) in assay [3] is 1 (inactive). The call in assay [16] was inactive.

Regarding `C=C1C(=O)O[C@@H]2[C@H]3O[C@]3(C)CC/C=C(\C)CC[C@@H]12`, the survival in [17] was 0.167 (inactive). Besides, the luciferase signal in assay [18] was 92 AU (inactive).

Turning to `Nc1ccc(-c2ccc3ncc4ccc(=O)n(-c5cccc(C(F)(F)F)c5)c4c3c2)cn1`, the inhibition in assay [4] (at 0.5 µM) is -12.4% (inactive); in [4] (setting [19]), -33.9%; in assay [4] (setting [20]), -17%; in assay [4] (setting [21]), 48.5%; in assay [5] (at 0.5 µM) it was 47.4% (inactive); in assay [5] (setting [22]), 49.5%. The inhibition in assay [5] (setting [23]) was 49.4%; in assay [6] (at 0.5 µM), 39.9% (inactive); in assay [6] (setting [24]), 13.5%; in assay [6] (setting [25]) it was 69.9%; in assay [7] (at 0.5 µM), 49.8% (inactive); in [7] (setting [26]), -0.684%. For the same compound, the inhibition in assay [7] (setting [27]) was 1.16%; in [8] (at 0.5 µM) it was 2.91% (inactive); in assay [8] (setting [20]), 17.6%; in [8] (setting [21]) it was 76.8%; in assay [9] (at 0.5 µM), 12% (inactive); in [9] (setting [28]), 0.276%. Also, the inhibition was 32.6% in [9] (setting [29]); -4.07% in [9] (setting [30]); 57.7% in assay [9] (setting [31]); 98.8% in assay [10] (setting [32]); 52.1% (inactive) in assay [10] (at 0.5 µM); 104% in assay [10] (setting [33]). Besides, the inhibition is 76.8% (inactive) in assay [11]; 71% in assay [11] (setting [34]); 77.3% in [11] (setting [35]); 21.2% (inactive) in [12] (at 0.5 µM); 28.2% in assay [12] (setting [36]); 33.5% in [12] (cisplatin combination, at 5 µM). The inhibition is -29.9% in assay [12] (setting [37]); 41.3% in assay [12] (single agent, at 5 µM); 16.5% (inactive) in assay [13] (at 0.5 µM); 59.1% in assay [13] (cisplatin combo, at 5 µM); -1.59% in assay [13] (setting [38]); 23.5% in assay [13] (setting [20]). Further, the inhibition was 62.1% in [13] (single agent, at 5 µM); 79.5% (inactive) in [14] (at 0.5 µM); 69.2% in [14] (setting [39]); 84.4% in assay [14] (setting [40]); -3.59% in assay [14] (single agent, at 0.05 µM); 98.4% in assay [14] (single agent, at 5 µM).

For the origin of these results see PubChem BioAssay.
